Results as given in PubChem BioAssay (EPA / NIEHS).
Where “and” joins values, the source holds several entries; their conditions need not be identical. Equal values may be shown once. Results filed as inconclusive are left out. Calls of active or inactive are those of the source. The calls were made as follows: active = hit-call score of the fitted dose curve at least 0.9, where 1 is the maximum; inconclusive = response in the unintended direction; inactive = score below 0.9.

biological target: human CYP1A2, CYP1A2 (gene 1544) (UniProt P05177); assay: NVS_ADME_hCYP1A2: NovaScreen (NVS) CYP450-related Enzyme Activity (ADME) Assay for human CYP1A2 (AID 2283102);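 as to AC50: potency for inhibition since loss of fluorescence marks reduced CYP1A2 activity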
Method in brief: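 Fluorescence-intensity enzyme activity read-out, taken 0.5 h post-dosing, using insect-cell-derived recombinant CYP1A2 and specific fluorescent substrate. Acetonitrile served as negative control/baseline. Single-concentration duplicate screen at 10 uM, then concentration-response follow-up.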

Chain of human CYP1A2, CYP1A2 (gene 1544) (P05177 whole entry, looked up): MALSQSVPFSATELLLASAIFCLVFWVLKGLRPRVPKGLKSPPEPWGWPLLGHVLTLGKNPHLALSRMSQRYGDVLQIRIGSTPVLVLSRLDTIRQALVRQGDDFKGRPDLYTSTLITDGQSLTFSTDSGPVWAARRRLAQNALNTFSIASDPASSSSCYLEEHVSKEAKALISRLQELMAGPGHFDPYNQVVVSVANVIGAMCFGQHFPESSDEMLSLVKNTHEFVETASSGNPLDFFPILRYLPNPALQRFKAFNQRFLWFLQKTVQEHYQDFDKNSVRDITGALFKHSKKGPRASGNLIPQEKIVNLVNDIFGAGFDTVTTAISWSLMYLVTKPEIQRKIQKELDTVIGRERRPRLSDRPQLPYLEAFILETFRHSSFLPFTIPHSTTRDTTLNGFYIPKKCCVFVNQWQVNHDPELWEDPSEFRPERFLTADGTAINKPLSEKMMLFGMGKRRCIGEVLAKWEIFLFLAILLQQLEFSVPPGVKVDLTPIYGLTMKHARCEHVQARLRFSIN

| SMILES | AC50 | outcome |
| --- | --- | --- |
| CN(C)C(=S)S | 5.64 µM (active) |  |
| CCOCn1c(-c2ccc(Cl)cc2)c(C#N)c(Br)c1C(F)(F)F | 1.35 µM (active) |  |
| COC(=O)Nc1cccc(OC(=O)Nc2cccc(C)c2)c1 |  | inactive |

biological target: human CYP2D6, CYP2D6 (gene 1565) (UniProt P10635); assay: NVS_ADME_hCYP2D6: NovaScreen (NVS) CYP450-related Enzyme Activity (ADME) Assay for human CYP2D6 (AID 2283107)
Method in brief: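 Fluorescence intensity read 1 h post-dosing; insect-cell-expressed recombinant protein with fluorogenic substrate, no cells. Activity is scored as signal loss relative to acetonitrile baseline, first at a single 10 uM concentration in duplicate, then as concentration series for confirmed actives.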

Chain of human CYP2D6, CYP2D6 (gene 1565) (P10635 whole entry, looked up): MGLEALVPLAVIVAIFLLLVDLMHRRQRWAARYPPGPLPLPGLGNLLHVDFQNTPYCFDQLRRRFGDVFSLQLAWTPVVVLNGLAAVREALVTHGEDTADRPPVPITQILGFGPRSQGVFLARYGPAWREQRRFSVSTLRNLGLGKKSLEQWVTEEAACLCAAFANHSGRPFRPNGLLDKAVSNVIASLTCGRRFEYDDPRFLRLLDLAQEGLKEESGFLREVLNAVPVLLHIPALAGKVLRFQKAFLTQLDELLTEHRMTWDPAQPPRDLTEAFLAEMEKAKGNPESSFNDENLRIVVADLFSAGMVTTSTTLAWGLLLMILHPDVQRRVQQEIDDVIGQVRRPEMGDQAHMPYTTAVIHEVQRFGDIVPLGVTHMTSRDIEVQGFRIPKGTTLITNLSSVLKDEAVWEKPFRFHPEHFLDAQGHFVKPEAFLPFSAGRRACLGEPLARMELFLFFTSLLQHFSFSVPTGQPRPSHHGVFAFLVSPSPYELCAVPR

| SMILES | outcome | AC50 |
| --- | --- | --- |
| Nc1ccc(N)cc1 | inactive |  |
| N#CCCC(Br)(C#N)CBr (stereo not drawn) |  | 3.08 µM (active) |
| [Cl][Sn]([c]1ccccc1)([c]1ccccc1)[c]1ccccc1 |  | 0.997 µM (active) |

biological target: Cytochrome P450 2C19 (Homo sapiens) (UniProt P33261); assay: NVS_ADME_hCYP2C19: NovaScreen (NVS) CYP450-related Enzyme Activity (ADME) Assay for human CYP2C19 (AID 2283113);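 as to AC50: potency for inhibition seen as loss of fluorescent signal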
Method in brief: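 Recombinant insect-cell-expressed enzyme, fluorescent substrate, 1 h after chemical addition, fluorescence intensity. Baseline = acetonitrile vehicle; activity scored as signal loss. Primary HTS single concentration 10 uM, duplicate; actives retested in concentration series.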

| SMILES | outcome | AC50 |
| --- | --- | --- |
| CN(C)C(=S)S | inactive |  |
| CC(C=O)Cc1ccc2c(c1)OCO2 (stereo not drawn) |  | 5 µM (active) |
| Cc1cc(C(C)(C)c2ccc(O)c(C)c2)ccc1O |  | 1.04 µM (active) |
| CCOC(=O)CCN(SN(C)C(=O)Oc1cccc2c1OC(C)(C)C2)C(C)C |  | 3.01 µM (active) |
| O=[N+]([O-])c1ccc(Nc2ccccc2)cc1 |  | 5 µM (active) |
| CCOC(=O)C(SP(=S)(OC)OC)c1ccccc1 (stereo not drawn) |  | 5 µM (active) |
| CCOP(=O)(OCC)OC(=CCl)c1ccc(Cl)cc1Cl |  | 1.45 µM (active) |
| CNC(=O)CSP(=O)(OC)OC |  | 2.11 µM (active) |
| CC1(C)[C@H](C(=O)O[C@H](C#N)c2cccc(Oc3ccccc3)c2)[C@@H]1/C=C(\Cl)C(F)(F)F |  | 848 nM (active) and 3.32 µM (active) |
| [Cl][Sn]([c]1ccccc1)([c]1ccccc1)[c]1ccccc1 |  | 1.25 µM (active) |
| OC(Cc1ccccc1Cl)(Cn1[nH]cnc1=S)C1(Cl)CC1 (stereo not drawn) |  | 0.689 µM (active) |

biological target: human AMP-activated Protein Kinase, alpha 1 (AMPKa1), PRKAA1 (gene 5562) (UniProt Q13131); assay: NVS_ENZ_hAMPKa1: NovaScreen (NVS) Enzymatic Assay for human AMP-activated Protein Kinase, alpha 1 (AMPKa1) (AID 2283130)
Experimental: NVS_ENZ_hAMPKa1 is a biochemical, single-readout assay that uses extracted gene-proteins in a cell-free assay. Measurements were taken 1 hour after chemical dosing in a 384-well plate.NVS_ENZ_hAMPKa1 is one of one assay component(s) measured or calculated from the NVS_ENZ_hAMPKa1 assay. It is designed to make measurements of enzyme activity, a form of enzyme reporter, as detected with fluorescence intensity signals by Fluorescence and electrophoretic mobility shift technology.Data from the assay component NVS_ENZ_hAMPKa1 was analyzed into 1 assay endpoint. This assay endpoint, NVS_ENZ_hAMPKa1, was analyzed in the positive analysis fitting direction relative to DMSO as the negative control and baseline of activity. Using a type of enzyme reporter, loss-of-signal activity can be used to understand changes in the enzymatic activity as they relate to the gene PRKAA1. Furthermore, this assay endpoint can be referred to as a primary readout, because this assay has produced multiple assay endpoints where this one serves a enzymatic activity function. To generalize the intended target to other relatable targets, this assay endpoint is annotated to the kinase intended target family, where the subfamily is serine/threonine kinase.
Binding assays used specific radioligands (tritiated, iodinated) with non-radioactive competitive displacement ligands in agonist or antagonist protocols (as indicated) and various reference compounds and inhibitors to titrate specific binding to receptors and transporters. Most enzyme assays (CYPs, kinases, phosphatases, proteases, HDACs) used recombinant protein and specific substrates (fluorescence mostly, some colorimetric and radioactive) and inhibitors, followed by a biochemical separation of substrate and product. All assays for the biochemical HTS were initially run in duplicate at a single concentration (10 uM for CYP450 assays and 25 uM for all others). Assay-chemical combinations meeting a pre-defined threshold (e.g., 30% inhibition and other criteria defined below) were then run in singleton concentration-response format with maximum concentration of 20 uM for CYPs and 50 uM for all others. Each assay was run with positive and negative controls, and concurrent controls on every plate. The follow-up (secondary) screen tested active chemical-pairs in concentration series, as well as a few additional assays not tested in the primary screen, some selected negative inactives, and several cases re-run in the concentration series for confirmatory purposes.

Chain of human AMP-activated Protein Kinase, alpha 1 (AMPKa1), PRKAA1 (gene 5562) (Q13131 whole entry, looked up): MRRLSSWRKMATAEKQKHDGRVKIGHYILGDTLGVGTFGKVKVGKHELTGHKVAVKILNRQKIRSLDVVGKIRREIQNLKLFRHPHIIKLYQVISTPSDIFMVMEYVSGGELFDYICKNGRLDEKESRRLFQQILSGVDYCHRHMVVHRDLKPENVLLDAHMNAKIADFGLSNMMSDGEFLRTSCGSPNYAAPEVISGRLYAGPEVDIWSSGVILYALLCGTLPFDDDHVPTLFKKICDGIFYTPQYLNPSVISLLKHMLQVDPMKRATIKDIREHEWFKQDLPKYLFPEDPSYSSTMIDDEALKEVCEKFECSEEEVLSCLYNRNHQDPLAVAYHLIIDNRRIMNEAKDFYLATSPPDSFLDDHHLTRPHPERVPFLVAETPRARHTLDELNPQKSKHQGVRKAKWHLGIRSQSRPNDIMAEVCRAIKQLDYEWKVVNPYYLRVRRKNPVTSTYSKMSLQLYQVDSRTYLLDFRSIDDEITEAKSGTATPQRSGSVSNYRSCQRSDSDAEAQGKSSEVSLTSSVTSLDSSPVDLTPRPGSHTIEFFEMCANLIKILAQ

| SMILES | outcome | AC50 |
| --- | --- | --- |
| N#Cc1cccnc1 | inactive |  |
| O=C(O)C1(c2ccc3c(c2)OC[C@H](Cc2ccc(-c4ccccc4)cc2)[C@H]3O)CCCC1 | inactive |  |
| CC(C)O.CC(C)O.OCCN(CCO)CCO.OCCN(CCO)CCO.[Ti] |  | 1.5 µM (active) |
| CCCCCCCCCCCCc1cccc(S(=O)(=O)O)c1 | inactive |  |
| O=C(N[C@H]1CN2CCC1CC2)c1ccc2c(c1)OCCO2 | inactive |  |
| CCCCCCCCCCCCOS(=O)(=O)O | inactive |  |
